# In PubChem BioAssay (NCATS):
# Inconclusive results are not listed. Where a call stands in place of a potency, no number is given. Active and inactive are the calls of the source. Unless noted, calls come from the whole dose curve; as a rule, active = well fitted curve in the direction sought with a large enough effect; inconclusive = small, poorly fitted or top-dose-only effect, or another doubt; inactive = no such curve, though single readings can be large; an effect the other way counts as inactive or inconclusive.
# What was measured:
# [1] = target: Beta-2 adrenergic receptor (Homo sapiens) (UniProt P07550); assay: qHTS validation assay of beta-arrestin-biased ligands of beta2-adrenergic receptor (AID 485366)
# Sequence of Beta-2 adrenergic receptor (Homo sapiens) (P07550 whole entry, looked up): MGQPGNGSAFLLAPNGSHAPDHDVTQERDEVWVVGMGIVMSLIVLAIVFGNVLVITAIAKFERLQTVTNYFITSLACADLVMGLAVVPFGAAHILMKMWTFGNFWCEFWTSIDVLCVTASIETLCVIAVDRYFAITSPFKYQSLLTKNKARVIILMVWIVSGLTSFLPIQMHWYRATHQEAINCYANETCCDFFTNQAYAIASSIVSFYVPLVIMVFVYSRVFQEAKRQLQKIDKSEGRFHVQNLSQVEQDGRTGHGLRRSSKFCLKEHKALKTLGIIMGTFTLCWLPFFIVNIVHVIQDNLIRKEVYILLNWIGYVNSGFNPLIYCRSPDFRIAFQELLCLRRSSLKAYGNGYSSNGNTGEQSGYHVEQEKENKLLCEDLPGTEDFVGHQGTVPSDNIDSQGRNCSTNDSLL
# Summary of the method: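 Luminescence from a tTA-responsive luciferase, induced when recombinant beta-arrestin is recruited to recombinant beta2-AR, served as the agonism signal. Cells were exposed to compound for 18 hr at 37 degrees C; titrations spanned up to 46 microM.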
# [2] = target: ATP-dependent 6-phosphofructokinase (Trypanosoma brucei brucei) (UniProt O15648); assay: qHTS Validation Assay to Find Inhibitors of T. brucei phosphofructokinase (AID 485368)
# Sequence of ATP-dependent 6-phosphofructokinase (Trypanosoma brucei brucei) (O15648 whole entry, looked up): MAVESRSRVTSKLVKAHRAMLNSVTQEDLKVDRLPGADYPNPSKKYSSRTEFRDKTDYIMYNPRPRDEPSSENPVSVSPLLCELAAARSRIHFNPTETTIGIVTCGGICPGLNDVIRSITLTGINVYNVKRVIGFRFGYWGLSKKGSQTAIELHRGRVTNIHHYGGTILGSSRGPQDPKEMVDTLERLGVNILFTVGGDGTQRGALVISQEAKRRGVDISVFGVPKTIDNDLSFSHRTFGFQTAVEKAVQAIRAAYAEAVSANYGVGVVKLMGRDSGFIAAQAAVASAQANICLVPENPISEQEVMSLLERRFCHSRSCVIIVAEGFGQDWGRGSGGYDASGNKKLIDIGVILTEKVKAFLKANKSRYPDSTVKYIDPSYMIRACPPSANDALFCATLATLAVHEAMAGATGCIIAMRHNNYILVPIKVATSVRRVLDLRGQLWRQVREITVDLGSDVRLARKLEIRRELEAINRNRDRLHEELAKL
# Summary of the method: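 Activity was normalized between 1x (1.25 nM) PFK wells as no inhibition and enzyme-free wells as full inhibition, from luminescence after ADP-Glo detection of ADP made from 0.5 mM F6P and 0.1 mM ATP over 45 min.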
# [3] = Quantitative high throughput screen for delayed death inhibitors of the malarial parasite plastid, 48 hour incubation (AID 488752); note: nearly all actives have a fitted effect of over 65% in size; note: potency is the fitted concentration of half-maximal effect
# Summary of the method: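 One parasite generation (48 h, 37 C, 5% CO2) of luciferase-reporter P. falciparum in erythrocytes is run with test compound; decreased luminescence indicates inhibited growth.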
# [4] = target: Thioredoxin reductase 1, cytoplasmic (Rattus norvegicus) (UniProt O89049); assay: qHTS Assay for Substrates of Mammalian Selenoprotein Thioredoxin Reductase 1 (TrxR1) (AID 488772);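 note: NADPH fluorescence in the first read after selenite addition and not the 8 min delta; series mostly up to about 57 µM; a drop in NADPH fluorescence below the no-compound background marks a TrxR1 substrate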
# Sequence of Thioredoxin reductase 1, cytoplasmic (Rattus norvegicus) (O89049 whole entry, looked up): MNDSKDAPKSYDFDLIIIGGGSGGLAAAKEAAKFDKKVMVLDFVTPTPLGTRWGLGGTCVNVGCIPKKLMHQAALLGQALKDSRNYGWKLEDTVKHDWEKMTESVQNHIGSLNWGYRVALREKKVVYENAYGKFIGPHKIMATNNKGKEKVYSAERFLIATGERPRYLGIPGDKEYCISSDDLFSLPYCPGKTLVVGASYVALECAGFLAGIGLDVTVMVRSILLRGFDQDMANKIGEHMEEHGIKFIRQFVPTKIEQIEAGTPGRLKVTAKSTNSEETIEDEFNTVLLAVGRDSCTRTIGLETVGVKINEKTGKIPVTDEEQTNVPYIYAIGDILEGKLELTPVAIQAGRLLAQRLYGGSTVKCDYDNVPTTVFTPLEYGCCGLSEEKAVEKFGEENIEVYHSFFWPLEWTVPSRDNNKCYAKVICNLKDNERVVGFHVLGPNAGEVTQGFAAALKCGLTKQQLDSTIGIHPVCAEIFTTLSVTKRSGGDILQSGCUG
# Summary of the method: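 Quantitative HTS in Tris-HCl buffer at pH 7.5 with EDTA and Tween-20, using rat TrxR1, 400 uM NADPH and 400 uM selenite (final). A fall in initial NADPH fluorescence relative to background marked substrate behaviour.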
# [5] = target: Thioredoxin reductase 1, cytoplasmic (Rattus norvegicus) (UniProt O89049); assay: qHTS Assay for Inhibitors of Mammalian Selenoprotein Thioredoxin Reductase 1 (TrxR1) (AID 488773);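 note: drop in NADPH fluorescence over an 8 min run after selenite addition; series mostly up to about 57 µM; nearly all actives have a fitted effect of over 40% in size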
# Summary of the method: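 Steps: enzyme (90 nM) plus NADPH (400 uM final), 5 min at ~22 deg C; compound added, 15 min; selenite (400 uM final) added; fluorescence followed for 8 min. Concentration-response curves derived from the normalized delta values.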
# [6] = target: Flap endonuclease 1 (Homo sapiens) (UniProt P39748); assay: qHTS Validation Assay for the Inhibitors of Human Flap endonuclease 1 (FEN1) (AID 488816)
# Sequence of Flap endonuclease 1 (Homo sapiens) (P39748 whole entry, looked up): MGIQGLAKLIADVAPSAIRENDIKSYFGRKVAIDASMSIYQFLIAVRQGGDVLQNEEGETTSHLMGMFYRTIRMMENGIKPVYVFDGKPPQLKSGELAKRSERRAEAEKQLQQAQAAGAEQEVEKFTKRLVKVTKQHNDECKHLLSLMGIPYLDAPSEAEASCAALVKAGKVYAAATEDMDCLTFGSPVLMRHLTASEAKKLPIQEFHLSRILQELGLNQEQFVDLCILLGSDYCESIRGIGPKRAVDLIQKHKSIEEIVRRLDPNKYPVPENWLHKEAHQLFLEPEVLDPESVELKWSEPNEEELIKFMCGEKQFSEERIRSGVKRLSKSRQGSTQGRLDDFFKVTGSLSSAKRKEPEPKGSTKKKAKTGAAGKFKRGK
# Summary of the method: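 Readings taken at 0 and 15 min after starting the reaction with 50 nM (final) substrate supplied the signal. Compounds had first sat with 10 nM FEN1 reagent for 15 min at room temperature. Values come from Hill-equation concentration-response fits.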
# [7] = target: M-phase phosphoprotein 8 (Homo sapiens) (UniProt Q99549); assay: qHTS Validation Assay for Inhibitors for MPP8 Chromodomain Interactions with Methylated Histone Tails (AID 488949);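 note: AlphaScreen signal from MPP8 chromodomain bound to biotinylated H3K9me3 peptide; top concentration of the series differs between compounds; nearly all actives have a fitted effect of over 55% in size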
# Sequence of M-phase phosphoprotein 8 (Homo sapiens) (Q99549 whole entry, looked up): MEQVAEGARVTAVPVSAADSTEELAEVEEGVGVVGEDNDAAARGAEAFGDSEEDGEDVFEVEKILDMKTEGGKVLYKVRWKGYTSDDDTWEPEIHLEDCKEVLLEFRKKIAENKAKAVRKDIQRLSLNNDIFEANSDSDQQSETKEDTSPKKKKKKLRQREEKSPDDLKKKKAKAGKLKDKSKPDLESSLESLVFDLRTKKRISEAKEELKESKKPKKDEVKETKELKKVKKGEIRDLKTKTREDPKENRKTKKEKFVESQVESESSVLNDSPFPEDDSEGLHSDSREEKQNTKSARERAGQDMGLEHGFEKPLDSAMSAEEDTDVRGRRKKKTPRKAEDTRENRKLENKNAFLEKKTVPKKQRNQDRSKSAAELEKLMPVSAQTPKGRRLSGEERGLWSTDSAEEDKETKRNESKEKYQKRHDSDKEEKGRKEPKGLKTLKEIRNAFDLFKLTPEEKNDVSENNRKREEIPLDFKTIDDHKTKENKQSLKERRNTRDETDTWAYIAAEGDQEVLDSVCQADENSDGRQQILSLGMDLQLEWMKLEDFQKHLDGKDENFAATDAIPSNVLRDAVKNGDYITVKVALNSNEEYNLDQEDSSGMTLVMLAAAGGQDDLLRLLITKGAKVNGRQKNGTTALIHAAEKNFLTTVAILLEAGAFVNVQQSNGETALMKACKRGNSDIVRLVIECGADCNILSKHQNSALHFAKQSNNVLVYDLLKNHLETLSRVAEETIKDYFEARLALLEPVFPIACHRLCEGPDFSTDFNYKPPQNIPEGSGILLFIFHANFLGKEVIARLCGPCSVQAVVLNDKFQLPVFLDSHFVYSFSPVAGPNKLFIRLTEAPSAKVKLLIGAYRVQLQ
# Summary of the method: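 Disruption of the preformed MPP8–trimethyl-H3K9 peptide complex (both 50 nM, 30 min, RT) is measured after 30 min compound exposure, using AlphaScreen proximity beads; aurintricarboxylic acid titration serves as plate control.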
# [8] = target: Chromobox protein homolog 1 (Homo sapiens) (UniProt P83916); assay: qHTS Validation Assay for Inhibitors of HP1-beta Chromodomain Interactions with Methylated Histone Tails (AID 488953);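 note: loss of AlphaScreen luminescence from HP1-beta binding biotinylated H3K9me3 peptide; series mostly up to about 110 µM; nearly all actives have a fitted effect of over 50% in size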
# Sequence of Chromobox protein homolog 1 (Homo sapiens) (P83916 whole entry, looked up): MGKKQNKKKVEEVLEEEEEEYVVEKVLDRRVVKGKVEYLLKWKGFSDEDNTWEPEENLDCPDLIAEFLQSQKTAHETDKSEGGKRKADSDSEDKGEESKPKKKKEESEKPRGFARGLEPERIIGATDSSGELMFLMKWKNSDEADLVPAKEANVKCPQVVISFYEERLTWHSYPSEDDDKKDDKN
# Summary of the method: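 Measured as loss of AlphaScreen luminescence from streptavidin donor and nickel acceptor beads (10 ug/mL final) bridging HP1-beta and biotin-H3(1-18)K9me3, each 50 nM. Compounds met the preassembled complex for 30 min at RT.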
# [9] = target: Methanococcus maripaludis chaperonin (MmCpn) (UniProt Q6LX38); assay: High-Throughput Screening for Modulators of Cytosolic Chaperonin Activity: MmCpn Primary Screen (AID 488978);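 note: 50 nM MmCpn enzyme hydrolysing 30 µM ATP at 37 °C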
# Summary of the method: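 Measures ATPase turnover of the M. maripaludis chaperonin (50 nM final) against 30 uM ATP over 10 min at 37C, with compound added 5 min beforehand at room temperature. ADP is quantified by HTRF immunodetection.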
# [10] = target: Transient receptor potential cation channel subfamily V member 1 (Homo sapiens) (UniProt Q8NER1); assay: HTS Assay for Compounds that Act as Enhancers of the Vanilloid Receptor 1 (AID 488979)
# Sequence of Transient receptor potential cation channel subfamily V member 1 (Homo sapiens) (Q8NER1 whole entry, looked up): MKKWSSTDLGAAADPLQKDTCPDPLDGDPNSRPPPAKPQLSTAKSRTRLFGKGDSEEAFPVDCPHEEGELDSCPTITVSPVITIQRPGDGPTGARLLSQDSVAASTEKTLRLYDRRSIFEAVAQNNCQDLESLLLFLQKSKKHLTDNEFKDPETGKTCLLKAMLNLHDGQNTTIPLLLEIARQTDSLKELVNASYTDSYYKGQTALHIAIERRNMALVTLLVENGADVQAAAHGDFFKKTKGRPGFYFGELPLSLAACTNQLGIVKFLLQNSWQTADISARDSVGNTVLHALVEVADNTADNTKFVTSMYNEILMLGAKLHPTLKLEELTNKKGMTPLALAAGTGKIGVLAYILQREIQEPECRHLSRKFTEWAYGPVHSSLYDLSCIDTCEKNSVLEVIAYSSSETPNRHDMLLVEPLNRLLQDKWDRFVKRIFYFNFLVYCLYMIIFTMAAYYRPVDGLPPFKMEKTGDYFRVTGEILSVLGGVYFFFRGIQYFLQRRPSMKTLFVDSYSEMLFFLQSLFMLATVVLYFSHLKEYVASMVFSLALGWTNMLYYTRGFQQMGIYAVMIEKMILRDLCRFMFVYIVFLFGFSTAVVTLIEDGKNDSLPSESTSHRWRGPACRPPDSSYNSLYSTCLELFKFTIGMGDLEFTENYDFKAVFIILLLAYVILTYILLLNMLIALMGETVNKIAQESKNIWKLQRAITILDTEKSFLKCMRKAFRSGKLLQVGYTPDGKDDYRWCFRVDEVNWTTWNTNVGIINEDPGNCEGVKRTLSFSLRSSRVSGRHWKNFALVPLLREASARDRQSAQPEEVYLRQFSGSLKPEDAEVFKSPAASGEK
# Summary of the method: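 Calcium influx kinetics via Fluo-8 (480/520 nm) in TRPV1-expressing cells, 2000/well cultured overnight at 35.5C. Compound-alone read 3 min (agonist phase), followed by EC20 capsaicin challenge for 2 min (enhancer phase).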
# [11] = target: Thyrotropin receptor (Homo sapiens) (UniProt P16473); assay: qHTS Assay for Antagonists of the Thyroid Stimulating Hormone Receptor (AID 488980); note: series mostly up to about 58 µM
# Summary of the method: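 Cells expressing human TSHR (HEK293) are dispensed in HBSS/HEPES containing 70 uM RO 20-1724, compound is added, then TSH at EC80 (4 nM final). Antibody in lysis buffer follows, 30 minutes at room temperature before HTRF detection.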
# [12] = target: D(1A) dopamine receptor (Homo sapiens) (UniProt P21728); assay: HTS Assay for Allosteric Agonists of the Human D1 Dopamine Receptor: Primary Screen for Agonists (AID 488981)
# Sequence of D(1A) dopamine receptor (Homo sapiens) (P21728 whole entry, looked up): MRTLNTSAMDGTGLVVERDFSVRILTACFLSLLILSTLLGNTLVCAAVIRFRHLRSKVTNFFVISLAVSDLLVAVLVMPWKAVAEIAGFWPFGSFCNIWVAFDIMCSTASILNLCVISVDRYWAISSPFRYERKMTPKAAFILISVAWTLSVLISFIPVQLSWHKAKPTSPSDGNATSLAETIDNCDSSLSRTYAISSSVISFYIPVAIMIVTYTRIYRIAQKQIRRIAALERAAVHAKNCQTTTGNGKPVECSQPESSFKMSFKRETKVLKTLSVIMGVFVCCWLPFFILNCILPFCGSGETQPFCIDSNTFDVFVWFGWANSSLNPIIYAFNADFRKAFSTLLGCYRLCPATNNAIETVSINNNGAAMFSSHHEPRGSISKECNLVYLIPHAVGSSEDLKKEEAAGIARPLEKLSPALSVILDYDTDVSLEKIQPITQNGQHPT
# Summary of the method: (§1)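 Calcium flux in an inducible, force-coupled HEK293 Trex D1 line (overnight at 30 C): agonist mode is the 180 s kinetic read after compound; potentiator mode is the following 180 s read after dopamine at EC20.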
# [13] = target: D(1A) dopamine receptor (Homo sapiens) (UniProt P21728); assay: HTS Assay for Allosteric Agonists of the Human D1 Dopamine Receptor: Primary Screen for Potentiators (AID 488982)
# Summary of the method: as §1
# [14] = target: ATP-dependent 6-phosphofructokinase (Trypanosoma brucei brucei) (UniProt O15648); assay: qHTS Assay to Find Inhibitors of T. brucei phosphofructokinase: hit validation (AID 492961);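 note: luminescence reports ADP formed as PFK phosphorylates fructose-6-phosphate with ATP; series mostly up to about 51 µM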
# Summary of the method: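 In this biochemical qHTS validation, titrated compounds were tested against 1.25 nM PFK with 0.1 mM ATP and 0.5 mM F6P. Percent activity came from controls lacking or containing enzyme.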
# [15] = Validation screen for small molecules that induce genotoxicity in human embryonic kidney (HEK293T) cells expressing luciferase-tagged ELG1 (AID 493106)
# Summary of the method: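 Reporter-gene quantitative HTS in HEK293T cells carrying luciferase-tagged ELG1, whose level climbs under genotoxic stress. Compound exposure lasts 16 hr at 37 °C before luciferase detection.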
# [16] = target: Thyrotropin-releasing hormone receptor (Homo sapiens) (UniProt P34981); assay: qHTS for Small Molecule Agonists and Allosteric Enhancers of Human TRH Receptor: Validation Screen for Agonists (AID 493127;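 active = calcium activation more than 3 SD above the typical response in the agonist read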;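 note: intracellular calcium rise by fluo-8 fluorescence before TRH EC20 addition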); settings: TRH receptor agonist cell assay; at 2 µM; stronger effect = higher value
# Sequence of Thyrotropin-releasing hormone receptor (Homo sapiens) (P34981 whole entry, looked up): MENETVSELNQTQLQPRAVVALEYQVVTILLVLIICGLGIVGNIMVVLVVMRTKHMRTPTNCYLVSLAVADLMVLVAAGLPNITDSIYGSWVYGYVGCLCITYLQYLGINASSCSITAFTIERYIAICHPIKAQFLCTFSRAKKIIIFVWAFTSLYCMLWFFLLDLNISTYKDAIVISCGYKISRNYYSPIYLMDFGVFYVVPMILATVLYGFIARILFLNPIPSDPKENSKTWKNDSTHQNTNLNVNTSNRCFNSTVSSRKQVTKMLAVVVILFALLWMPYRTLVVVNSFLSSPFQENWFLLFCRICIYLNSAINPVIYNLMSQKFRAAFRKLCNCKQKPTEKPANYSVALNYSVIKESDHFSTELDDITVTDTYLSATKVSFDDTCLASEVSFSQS
# Summary of the method: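 Gq-coupled calcium mobilization in TRHR cells after compound addition, monitored kinetically with fluo-8 dye on an FDSS reader.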
# [17] = Nrf2 qHTS screen for inhibitors: Validation (AID 493153; active = well fitted inhibition curve with a large enough effect in the main read-out, with a control signal flat, not every such curve was filed as active); settings: viability change: measured here: cytotoxicity max response
# Summary of the method: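 Dose-response validation uses reporter A549 cells with firefly luciferase under an antioxidant response element. Compounds stay on cells 18-24 h at 37°C, and luminescence indicates Nrf2-driven transcription.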
# [18] = qHTS for Inhibitors of Cell Surface uPA Generation: Validation Assay (AID 493164);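 note: RAW 264.7 macrophage cells exposed to compound for 18 h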
# Summary of the method: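 RAW 264.7, 4000 cells/well, o/n plating; cpd 7-pt 1:5 dilution 2.45 nM–38.3 uM final; 18 h, 37 C/5% CO2; ATP-Lite, 5 s luminescence exposure.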
# [19] = target: Galactokinase (Homo sapiens) (UniProt P51570); assay: qHTS Validation Assay for Inhibitors of Human Galactokinase (GALK) (AID 493189)
# Sequence of Galactokinase (Homo sapiens) (P51570 whole entry, looked up): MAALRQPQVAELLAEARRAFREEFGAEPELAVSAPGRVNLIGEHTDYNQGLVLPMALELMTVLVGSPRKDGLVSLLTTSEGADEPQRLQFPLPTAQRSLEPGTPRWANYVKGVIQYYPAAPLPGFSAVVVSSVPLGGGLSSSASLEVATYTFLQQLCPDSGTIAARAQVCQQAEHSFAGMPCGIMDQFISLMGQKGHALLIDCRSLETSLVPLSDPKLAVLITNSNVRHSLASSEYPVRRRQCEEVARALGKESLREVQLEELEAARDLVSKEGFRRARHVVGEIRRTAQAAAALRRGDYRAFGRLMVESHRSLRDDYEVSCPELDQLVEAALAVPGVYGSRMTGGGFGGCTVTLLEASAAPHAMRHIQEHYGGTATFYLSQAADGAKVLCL
# Summary of the method: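 Compounds were pin-transferred into ATP buffer, then GALK-galactose mix was added (final 5 nM enzyme, 100 uM galactose, 35 uM ATP). After 1 h at room temperature, remaining ATP was measured luminescently.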
# [20] = Quantitative high throughput screen for delayed death inhibitors of the malarial parasite plastid, 96 hour incubation (AID 488745);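 note: luciferase-expressing P. falciparum in erythrocytes at 2% hematocrit and 0.1% parasitemia; series mostly up to about 29 µM; nearly all actives have a fitted effect of over 70% in size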
# Summary of the method: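 Growth of reporter-bearing P. falciparum in red cells is measured after 96 h with compound, covering two erythrocytic cycles. Luminescence from the integrated luciferase serves as the growth signal.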
compound,measurement,setting,value
C[N+]1(CCCCC[N+]2(C)CCCC2)CCCC1,outcome,[1],inactive
same,Potency,[2],inactive
same,Potency,[3],inactive
same,outcome,[4],inactive
same,outcome,[5],inactive
same,outcome,[6],inactive
same,Potency,[7],inactive
same,Potency,[8],inactive
same,outcome,[9],inactive
same,outcome,[10],inactive
same,outcome,[11],inactive
same,Potency,[12],inactive
same,outcome,[13],inactive
same,outcome,[14],inactive
same,outcome,[15],inactive
same,activation,[16],0.75% (inactive)
same,outcome,[17],inactive
same,viability change,[17],1.12%
same,outcome,[18],inactive
same,outcome,[19],inactive
CC(CCc1ccccc1)NCC(O)c1ccc(O)c(C(N)=O)c1 (stereo not drawn),Potency,[2],inactive
same,Potency,[3],13.1 µM (active)
same,outcome,[4],inactive
same,outcome,[5],inactive
same,outcome,[6],inactive
same,Potency,[7],inactive
same,Potency,[8],inactive
same,outcome,[9],inactive
same,outcome,[10],inactive
same,Potency,[12],inactive
same,outcome,[13],inactive
same,outcome,[15],inactive
same,activation,[16],0.875% (inactive)
same,outcome,[17],inactive
same,viability change,[17],-13.8%
same,outcome,[18],inactive
same,outcome,[19],inactive
CCC(NC(C)C)C(O)c1ccc(O)c(O)c1 (stereo not drawn),Potency,[2],inactive
same,Potency,[3],inactive
same,outcome,[4],inactive
same,outcome,[6],inactive
same,Potency,[7],inactive
same,Potency,[8],inactive
same,outcome,[9],inactive
same,outcome,[10],inactive
same,outcome,[11],inactive
same,Potency,[12],inactive
same,outcome,[13],inactive
same,outcome,[15],inactive
same,activation,[16],0.625% (inactive)
same,outcome,[17],inactive
same,viability change,[17],-19.1%
same,outcome,[18],inactive
same,outcome,[19],inactive
Cc1ccc(O)c2ncccc12,outcome,[14],inactive
C1CCc2nnnn2CC1,outcome,[1],inactive
same,Potency,[20],inactive
same,Potency,[3],inactive
same,outcome,[4],inactive
same,outcome,[5],inactive
same,outcome,[6],inactive
same,Potency,[7],inactive
same,Potency,[8],inactive
same,outcome,[9],inactive
same,outcome,[10],inactive
same,outcome,[11],inactive
same,Potency,[12],inactive
same,outcome,[13],inactive
same,outcome,[15],inactive
same,activation,[16],-0.375% (inactive)
same,outcome,[17],inactive
same,viability change,[17],4.51%
same,outcome,[18],inactive
same,outcome,[19],inactive
O=C(O)c1cc2cc(Cc3cccnc3)ccc2o1,outcome,[1],inactive
same,Potency,[2],inactive
same,Potency,[20],inactive
same,Potency,[3],inactive
same,outcome,[4],inactive
same,outcome,[5],inactive
same,outcome,[6],inactive
same,Potency,[7],inactive
same,Potency,[8],inactive
same,outcome,[9],inactive
same,outcome,[10],inactive
same,outcome,[11],inactive
same,Potency,[12],inactive
same,outcome,[13],inactive
same,outcome,[15],inactive
same,activation,[16],1.38% (inactive)
same,outcome,[17],inactive
same,viability change,[17],0.85%
same,outcome,[18],inactive
same,outcome,[19],inactive
CCCCN1CCCC1C(=O)Nc1c(C)cc(C)cc1C (stereo not drawn),outcome,[14],inactive
COC(=O)[C@H]1[C@H]2C[C@H]3c4[nH]c5ccccc5c4CCN3C[C@H]2CC[C@@H]1O,outcome,[1],inactive
same,Potency,[2],inactive
same,Potency,[3],inactive
same,outcome,[4],inactive
same,outcome,[5],inactive
same,Potency,[7],inactive
same,Potency,[8],inactive
same,outcome,[9],inactive
same,outcome,[10],inactive
same,outcome,[11],inactive
same,Potency,[12],inactive
same,outcome,[13],inactive
same,outcome,[15],inactive
same,activation,[16],1.44% (inactive)
same,outcome,[17],inactive
same,viability change,[17],-3.55%
same,outcome,[18],inactive
same,outcome,[19],inactive
